Compound activity deposited in PubChem BioAssay by several laboratories.
Hits are enriched below; roughly 7% of the tested compounds scored in any of these assays.
ADAM17 inh = ADAM17 inhibition, QFRET primary screen. recombinant ADAM17, EDANS/DABCYL FRET peptide cleavage. inhibition, % at 6.95 µM. 370,000 tested, 0.83% active. AID 720648;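 active means inhibition above the mean of compounds lying between control limits plus 3 SD, set per campaign, cut at about 8.5% in these data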
ADAM10 inh = ADAM10 inhibition, QFRET primary screen; O14672; recombinant ADAM10, EDANS/DABCYL FRET peptide cleavage, 3 h; inhibition, % at 7 µM; 370,000 tested, 0.62% active; AID 720582;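 active means inhibition above a per-campaign cutoff equal to the mean of compounds falling between control-based bounds plus 3 SD, cut at about 20% in these data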
AHR activator = activators of human aryl hydrocarbon receptor; P35869; activation, % at 5 µM; AHR-responsive luciferase reporter cells, luminescence; 320,000 tested, 2.5% active; AID 2796; in the data active means activation above about 47%
GRIN3A LBD mod = modulates the human NR3A ligand-binding domain. 340,000 tested, 2.5% active. NR3A LBD differential scanning fluorimetry, Tm shift; 0% = protein alone, 100% = glycine-bound protein. Tm shift relative to glycine control, % at 25 µM;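 active means melting temperature shift of at least 10% of the positive control shift, at one fixed dose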
proKLK7 act = activators of human kallikrein-7 zymogen; P49862; purified proKLK7, EDANS-DABCYL substrate fluorescence; 100% is mature enzyme control, 0% vehicle; activation, % at 7 µM; 370,000 tested, 0.9% active; AID 652039;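 active means activation above the mean of all tested compounds plus 3 SD, computed per campaign excluding outliers beyond control limits, cut at about 13% in these data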
Target sequence (P49862 whole entry, looked up): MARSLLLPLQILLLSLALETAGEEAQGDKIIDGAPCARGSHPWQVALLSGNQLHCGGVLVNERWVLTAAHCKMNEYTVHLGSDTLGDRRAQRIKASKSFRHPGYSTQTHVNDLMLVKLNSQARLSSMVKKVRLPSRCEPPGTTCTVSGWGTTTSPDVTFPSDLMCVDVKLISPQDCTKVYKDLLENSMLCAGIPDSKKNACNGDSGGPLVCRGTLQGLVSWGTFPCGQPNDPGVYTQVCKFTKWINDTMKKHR
rCAG RNA binder = r(CAG) repeat RNA binding | 370,000 tested, 1.3% active | TO-PRO-1 dye displacement fluorescence | inhibition, % at 3 µM;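 active means inhibition above the plate cutoff, the mean of all test compounds on that plate plus 3 SD, cut at about 35% in these data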;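 further: higher means more dye released from RNA so lower well fluorescence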
KLK7 act conf = proKLK7 activation, confirmation; shares compounds with proKLK7 act; purified proKLK7, EDANS-DABCYL substrate fluorescence; scaled: vehicle 0, mature enzyme 100; activation, % at 7 µM; 3,200 tested, 68% active; AID 686949;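 active means activation, as change over the incubation, above the mean of all tested compounds plus 3 SD, cut at about 13% in these data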
EDANS interfere = fluorescence interference counter-screen for KLK7 activators; shares compounds with proKLK7 act; EDANS-DABCYL substrate fluorescence interference, no enzyme, 4 h; solvent 0%, active enzyme control 100%; activation, % at 7 µM; 3,200 tested, 80% active;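 active means activation above the all-compound mean plus 3 SD, ignoring values outside control-based bounds, cut at about 4.8% in these data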;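 further: value is the 4 h activation minus the activation read at time zero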
K7 EDANS ctr = optically interferes with EDANS-DABCYL fluorescence, kallikrein-7 activator counter-screen; EDANS-DABCYL peptide fluorescence interference, no enzyme; 250 tested, 20% active; AID 720493; shares compounds with proKLK7 act; EC50, µM;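 active means compounds that raise the fluorescence signal in this interference counterscreen, with EC50 at or below 10 µM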;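 further: intact quenched peptide substrate alone read at 355 nm excitation and 520 nm emission; signal is fluorescence gain from T0 to T4 after four hours at room temperature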
Large screens that a line does not name were inactive (follow-up assays come after a bar, where shown).

O=C(COC(=O)c1ccccc1NCCO)Nc1cccc(S(=O)(=O)NC2=NCCCCC2)c1	proKLK7 act 16.6 | KLK7 act conf inactive | EDANS interfere inactive
COc1ccc(C2Nc3ccccc3C(=O)N2NS(=O)(=O)c2ccc(C)cc2)cc1 (stereo not given)	proKLK7 act 16.1 | KLK7 act conf inactive | EDANS interfere 5.6
CC1CCCCN1C(=O)/C=C/c1ccccc1[N+](=O)[O-] (stereo not given)	none
COc1ccc(-c2cn3cc(C)ccc3n2)cc1OC	proKLK7 act 13.0 | KLK7 act conf inactive | EDANS interfere 12.7
O=C(NCCc1ccccc1)OCc1cn(Cc2ccccc2F)nn1	none (no result: AHR activator, GRIN3A LBD mod)
O=C(Nc1cccc(-c2nc3ccccc3s2)c1)C1=COCCO1	none
NS(=O)(=O)c1ccc(N=Cc2c(O)n(-c3nccs3)c(=O)c3ccccc23)cc1	proKLK7 act 22.9 | KLK7 act conf 18.2 | EDANS interfere 19.7
CC(=O)Nc1ccc(-n2cc(-c3ccccc3)[nH]c2=S)cc1	none
O=S1(=O)c2c(cccc2N2CCC[C@H]2CO)OCCCN1C1CC1	none (no result: AHR activator, GRIN3A LBD mod)
CSCCC(NS(=O)(=O)c1ccccc1)C(=O)OCc1cc(=O)oc2cc(O)ccc12 (stereo not given)	proKLK7 act 435.4 | KLK7 act conf 497.9 | EDANS interfere 529.0
O=C1c2ccccc2NC(c2cccc(O)c2)N1NS(=O)(=O)c1ccccc1 (stereo not given)	proKLK7 act 20.3 | KLK7 act conf inactive | EDANS interfere 6.5
O=C(O)CC(C(=O)O)N1C(=O)/C(=C/C=C/c2ccco2)SC1=S (stereo not given)	none
O=C(O)c1cc2cccc(S(=O)(=O)N3CCOCC3)c2cc1O	proKLK7 act 13.8 | KLK7 act conf 70.0 | EDANS interfere 71.5
CC(C)(C)C(=O)N1CCC[C@]2(CC[C@H](CCC#N)O2)C1	none (no result: AHR activator, GRIN3A LBD mod)
COc1ccc2[nH]c3c(c2c1)CCN[C@]31C(=O)N(Cc2cn(Cc3ccccc3)nn2)c2ccccc21	none (no result: AHR activator, GRIN3A LBD mod)
COCC(=O)N(c1ccc(C(C)(C)C)cc1)C(C(=O)NC(C)(C)C)c1cccnc1 (stereo not given)	none (no result: AHR activator, GRIN3A LBD mod, proKLK7 act, rCAG RNA binder)
COc1ccc(NC(=O)/C(C#N)=C\c2ccc(Br)o2)cc1	none
CCOC(=O)Nc1c2ccccc2nc2ccccc12	proKLK7 act 13.8 | KLK7 act conf 37.9 | EDANS interfere 42.6
Nc1ncc(-c2ccc(F)cc2)nc1N1CCN(CCO)CC1	proKLK7 act 24.0 (no result: AHR activator, GRIN3A LBD mod) | KLK7 act conf inactive | EDANS interfere 11.4
CC[C@H](C)/C=C(C)/C=C/C1=CC2=CC(=O)[C@]3(C)OC(=O)[C@@H](C(C)=O)[C@@H]3C2=CO1	proKLK7 act 18.7 | KLK7 act conf inactive | EDANS interfere 8.1
Cc1ccnc(NC(=O)c2ccccc2[N+](=O)[O-])c1	none
CCCCN1CN2Cc3cc(OC)ccc3C2CS1(=O)=O (stereo not given)	none (no result: AHR activator, GRIN3A LBD mod)
COc1cccc(-c2nc3ccccc3s2)c1O	proKLK7 act 25.4 | KLK7 act conf inactive | EDANS interfere inactive
COC(=O)[C@]12C[C@H](CC(=O)N3CCN(C(=O)c4ccco4)CC3)C(=O)N(Cc3ccc(Cl)cc3Cl)C1=C[C@H](C1CCCC1)O[C@@H]2C	none (no result: AHR activator, GRIN3A LBD mod)
COc1ccc([C@H]2CC(=O)C=C(c3ccc4ncccc4c3)C2)cc1	none
CC(C#N)(NC(=O)COC(=O)c1ccccc1NCCO)C1CC1 (stereo not given)	proKLK7 act 19.2 | KLK7 act conf 25.1 | EDANS interfere 33.6
Cc1cc(C)nc(N2CCN(C(=O)CSc3nc4ccccc4nc3N3CC(C)OC(C)C3)CC2)n1 (stereo not given)	none (no result: AHR activator, GRIN3A LBD mod)
CCCCCCCCN1CCS(=O)(=O)N(Cc2ccccc2)C(C(=O)OC)C1 (stereo not given)	none (no result: AHR activator, GRIN3A LBD mod)
CCOC(=O)N1CCN(C2=Nc3cccc4cccc2c34)CC1	proKLK7 act 54.9 | KLK7 act conf 18.3 | EDANS interfere 28.2
COc1cc(-c2cc(=O)c3ccc(O)cc3o2)cc(OC)c1OC	proKLK7 act 14.9 (no result: AHR activator, GRIN3A LBD mod) | KLK7 act conf inactive | EDANS interfere 8.7
Cc1ccc(S(=O)(=O)N2[C@@H](c3cccc(C)c3)C(C(=O)O)=C[C@H]2C(C)(C)C)cc1	none
CC(NCc1ccco1)C(=O)N1CCN(c2ccc(F)cc2)CC1 (stereo not given)	none (no result: AHR activator, GRIN3A LBD mod)
O=C(CCc1ccccc1)N[C@H]1[C@H](OCc2ccccc2)CCC[C@@]12C(=O)N(Cc1ccccc1)c1ccc(-c3ccccn3)cc12	none (no result: AHR activator, GRIN3A LBD mod)
CCCn1nc(C(=O)Oc2ccc3c(C)cc(=O)oc3c2)c2ccccc2c1=O	proKLK7 act 54.1 | KLK7 act conf 68.2 | EDANS interfere 72.2
C#CCN1CC(N(C)CCOC(=O)CC2C=CCC2)CS1(=O)=O (stereo not given)	none (no result: AHR activator, GRIN3A LBD mod)
COC(=O)c1c(NC(=O)Cn2nc(C(F)F)cc2C(F)F)sc(C)c1C	none
COc1ccc(-n2c(SCC(=O)Nc3ccccc3-c3ccccc3)nnc2-c2ccccn2)cc1	none (no result: AHR activator, GRIN3A LBD mod)
COc1ccc2nc3cc(Cl)ccc3c(Nc3cc(C(C)C)c(O)cc3C)c2c1	proKLK7 act 20.1 | KLK7 act conf inactive | EDANS interfere inactive
CC(=O)NN1C(=O)c2ccccc2NC1c1cccc([N+](=O)[O-])c1 (stereo not given)	none
O=C(Nc1cccc(O)c1)c1cc2nc(-c3ccccc3)cc(-c3ccccc3)n2n1	GRIN3A LBD mod 20.3, proKLK7 act 95.9 | KLK7 act conf inactive | EDANS interfere inactive
Cc1cc(C)c2nc3nc(C)c(C)cc3c(N)c2c1	proKLK7 act 50.2 (no result: AHR activator) | KLK7 act conf 34.3 | EDANS interfere 41.0
O=C1c2ccccc2NC(c2cccc(O)c2)N1c1ccccc1 (stereo not given)	proKLK7 act 44.4 (no result: GRIN3A LBD mod) | KLK7 act conf inactive | EDANS interfere 15.1
NS(=O)(=O)c1ccc(NC(=O)CSc2nnc(-c3cccs3)o2)cc1	none (no result: AHR activator, GRIN3A LBD mod)
COc1cccc(-n2cnc3scc(-c4cccs4)c3c2=O)c1	none
N#Cc1ccc(NC(=O)OC2CC3CC2[C@H]2CCCCN2C3)cc1 (stereo not given in full)	none (no result: AHR activator, GRIN3A LBD mod)
c1cc2c3c(cccc3c1)C(N1CCOCC1)=N2	proKLK7 act 44.3 | KLK7 act conf 47.4 | EDANS interfere 46.0
Cc1ccc2nc(NCC(=O)O)nc(-c3ccccc3)c2c1	proKLK7 act 14.2 | KLK7 act conf 28.5 | EDANS interfere 15.5 | K7 EDANS ctr inactive
Cc1ccc(S(=O)(=O)NN2C(=O)c3ccccc3NC2c2ccccc2)cc1 (stereo not given)	proKLK7 act 17.2 | KLK7 act conf inactive | EDANS interfere 4.9
